The record followed here is PubChem BioAssay (Tox21).

A short description of experiment [1]: qHTS assay for small molecule agonists of the p53 signaling pathway (AID 651631; calls by dose curve; further: nearly all actives have a fitted effect of over 15% in size; further: potency means the concentration at half of the fitted maximal effect). In a few lines: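 HCT-116 p53RE-bla reporter line, 16 h compound treatment at 37 °C, then fluorescence after 2 h with B/G FRET substrate.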
On the technique in general: Quantitative high-throughput screening tests each substance at several concentrations.

Experiment [2] can be described thus: qHTS assay for small molecules that induce genotoxicity in human embryonic kidney cells expressing luciferase-tagged ATAD5 (AID 651632). Further: nearly all actives have a fitted effect of over 15% in size. In a few lines:
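HEK293T cells carrying luciferase-tagged ATAD5 were given compound or DMSO vehicle and incubated 16 hr at 37C, 5% CO2. Luciferase activity was read after 30 min at room temperature with Amplite; a rise signals genotoxic stress.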

The nature of experiment [3]: qHTS assay for small molecules that induce genotoxicity in human embryonic kidney cells expressing luciferase-tagged ATAD5 - cell viability (AID 651634; calls by dose curve; further: nearly all actives have a fitted effect of over 25% in size). In a few lines:
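HEK293T cells carrying luciferase-tagged ATAD5, 2,000 cells/well, exposed to compound for 15.5 hr at 37C. Viability read as live-cell protease activity by CellTiter-Fluor fluorescence after 30 min at 37C.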

Experiment [4] can be described thus: qHTS assay for small molecule disruptors of the mitochondrial membrane potential (AID 720635). An outline of the steps: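 Mitochondrial membrane potential tracked with Mito-MPS dye, red aggregates (ex 540/em 590 nm) against green monomers (ex 490/em 535 nm). Compound treatment 1 hr at 37C, dye 30 min in HepG2.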
A short description of experiment [5]: qHTS assay to test for compound auto fluorescence at 590 nm (red) in HepG2 cells (AID 720674). In a few lines:
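Red autofluorescence (Ex/Em 540/590 nm, Rose Bengal sodium equivalents) was measured in HepG2 cells, 2,000 per well in MEM plus 10% FBS, plated overnight at 37 C. Readings were taken 1 hr after adding 23 nL compound or DMSO, at 37 C and 5% CO2.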

Experiment [6] is described as follows: qHTS assay to test for compound auto fluorescence at 535 nm (green) in HepG2 cells (AID 720675).
Experiment [7] in a line: qHTS assay to test for compound auto fluorescence at 460 nm (blue) in HEK293 cells (AID 720678). An outline of the steps: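 Triamterene serves as the blue fluorophore standard. Compound signal at 405/460 nm is read in HEK293 wells (2,000 cells, 10% dialyzed FBS) after overnight treatment at 37C.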
Experiment [8] in a line: qHTS assay to test for compound auto fluorescence at 590 nm (red) in HEK293 cells (AID 720679). In a few lines:
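We plated HEK293 cells in 10% dialyzed FBS medium, let them adhere for 4-5 hr, then added 23 nL compound. Overnight at 37C and 5% CO2 preceded fluorescence measurement at 540/590nm.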

The nature of experiment [9]: qHTS assay to test for compound auto fluorescence at 535 nm (green) in HEK293 cells (AID 720680).
A short description of experiment [10]: qHTS assay to test for compound auto fluorescence at 535 nm (green) in HEK293 cell free culture (AID 720682). In a few lines: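 Steps: dispense DMEM/10% FBS into empty wells; pin in compound or DMSO; measure fluorescence at 485/535 nm. Values are fluorescein equivalents.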
The nature of experiment [11]: qHTS assay to test for compound auto fluorescence at 590 nm (red) in HEK293 cell free culture (AID 720683). In a few lines: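 Red-channel autofluorescence of compounds in culture medium (DMEM, 10% FBS), no cells, measured at 540/590 nm. Rose Bengal sodium is the reference fluorophore for equivalence.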
Experiment [12] is described as follows: qHTS assay to test for compound auto fluorescence at 590 nm (red) in HepG2 cell free culture (AID 720684). An outline of the steps:
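Steps: dispense MEM/10% FBS medium, no cells; pin compound or DMSO vehicle; read red channel, Ex/Em 540/590 nm. Output given as Rose Bengal sodium equivalents.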

The nature of experiment [13]: qHTS assay to test for compound auto fluorescence at 460 nm (blue) in HepG2 cell free culture (AID 720685). In a few lines:
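Compound (23 nL) or DMSO pinned into cell-free MEM with 10% FBS; blue fluorescence read at 405/460 nm excitation/emission, expressed as auto-fluorescence equivalency to triamterene.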

Experiment [14] in a line: qHTS assay to test for compound auto fluorescence at 535 nm (green) in HepG2 cell free culture (AID 720686).
Experiment [15] is described as follows: qHTS assay to test for compound auto fluorescence at 460 nm (blue) in HepG2 cells (AID 720687). In a few lines: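 Blue-channel autofluorescence (Ex/Em 405/460 nm, triamterene-equivalent) was measured after 1 hr compound exposure at 37 C, 5% CO2. Cells were HepG2, plated overnight at 37 C in MEM plus 10% FBS.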
In experiment [16] the target is Glucocorticoid receptor (Homo sapiens) (UniProt P04150). The experiment can be described thus: qHTS assay to identify small molecule agonists of the glucocorticoid receptor (GR) signaling pathway (AID 720691; active means well fitted activation curve with a large enough effect in the signal ratio in the repeat runs, not every such curve was filed as active; the % refers to the signal ratio). To be noted: GR-bla HeLa, beta-lactamase reporter ratio, 18 h; activation: at 62.4 µM (top of the series) unless noted. An outline of the steps: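 GR-bla HeLa cells carrying a GRE-driven beta-lactamase reporter, exposed to compounds for 18 h at 37 C. Reporter activation read as fluorescence after 2 h with LiveBLAzer B/G FRET substrate at room temperature.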
Chain of Glucocorticoid receptor (Homo sapiens) (P04150 whole entry, looked up): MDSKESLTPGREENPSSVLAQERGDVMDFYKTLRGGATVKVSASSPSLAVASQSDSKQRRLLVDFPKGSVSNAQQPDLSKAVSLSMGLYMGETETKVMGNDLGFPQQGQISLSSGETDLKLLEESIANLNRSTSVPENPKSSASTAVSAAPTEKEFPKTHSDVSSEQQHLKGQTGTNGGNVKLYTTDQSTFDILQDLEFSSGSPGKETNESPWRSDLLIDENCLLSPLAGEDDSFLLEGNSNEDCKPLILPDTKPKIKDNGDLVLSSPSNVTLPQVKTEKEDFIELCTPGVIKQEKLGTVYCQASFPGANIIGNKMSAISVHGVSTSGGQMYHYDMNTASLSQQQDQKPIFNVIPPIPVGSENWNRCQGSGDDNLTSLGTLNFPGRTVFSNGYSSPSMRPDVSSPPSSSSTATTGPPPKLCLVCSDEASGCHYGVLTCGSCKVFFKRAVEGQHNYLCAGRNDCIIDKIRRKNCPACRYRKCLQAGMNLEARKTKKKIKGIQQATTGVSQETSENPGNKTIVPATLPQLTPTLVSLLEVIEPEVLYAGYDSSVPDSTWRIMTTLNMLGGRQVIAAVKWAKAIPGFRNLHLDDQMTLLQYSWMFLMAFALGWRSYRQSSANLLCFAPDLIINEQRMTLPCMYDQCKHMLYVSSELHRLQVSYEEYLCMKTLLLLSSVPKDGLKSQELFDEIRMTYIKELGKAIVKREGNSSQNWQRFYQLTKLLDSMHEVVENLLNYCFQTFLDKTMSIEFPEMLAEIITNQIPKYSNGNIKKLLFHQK

Experiment [17] has the same target. The experiment is described as follows: qHTS assay to identify small molecule antagonists of the glucocorticoid receptor (GR) signaling pathway (AID 720692; active means well fitted inhibition curve with a large enough effect in the signal ratio in the repeat runs, not every such curve was filed as active; the % refers to the signal ratio). An outline of the steps: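 GR-bla HeLa cells carrying a GRE-driven beta-lactamase reporter received compound after 4 h plating, then dexamethasone (5 nM final). After 18 h at 37C, the FRET substrate was loaded for 2 h at room temperature and fluorescence read.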

A short description of experiment [18]: qHTS assay for small molecule agonists of the p53 signaling pathway - cell viability (AID 651633; calls by dose curve; further: nearly all actives have a fitted effect of over 30% in size; further: potency means the concentration at half of the fitted maximal effect). In a few lines:
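Viability counter-read: CellTiter-Glo luminescence (30 min, room temperature) in the same p53RE-bla plates. These plates had been exposed to compounds for 16 h at 37 C.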

Experiment [19] can be described thus: qHTS assay to test for compound auto fluorescence at 460 nm (blue) in HEK293 cell free culture (AID 720681). An outline of the steps:
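Blue fluorescence (Ex 405/Em 460 nm, triamterene-equivalent) was read immediately after pin transfer of compound or DMSO into medium (DMEM, 10% FBS) without cells.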

A short description of experiment [20]: qHTS assay for small molecule disruptors of the mitochondrial membrane potential - cell viability (AID 720634; calls by dose curve;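 further: human HepG2 liver cancer cells; nearly all actives have a fitted effect of over 20% in size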). In a few lines: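 HepG2 cells, 2,000 per well, attached overnight, then treated 1 hr at 37 C, 5% CO2. Viability read as ATP by CellTiter-Glo luminescence after 30 min at room temperature. Read in the same wells as the m-MPI membrane-potential dye assay.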

Unmarked numbers belong to inactive results. Inconclusive results are not listed. Active and inactive are the calls of the source. Unless noted, the call rests on the fitted dose curve; in most records, active means well fitted curve in the direction sought with a large enough effect in the repeat runs; inconclusive means weak or mixed curves; inactive means no such curve, though single readings can be large; an effect the other way counts as inactive or inconclusive.
On the % scale 0 is the no-effect control and ±100 the full control effect.

In the case of `C/C=C/C(=O)CC`, the activation was -0.927% [at 18 µM] in experiment [1], 0.488% [at 17.9 µM] in experiment [2] and -3.49% [at 15 µM] in experiment [16]. In experiment [3], the activity, negative = cytotoxicity was -7.15% [at 17.9 µM]. The ratio activity, negative = MMP loss in experiment [4] was 2.87% [at 17.9 µM]. Further, the fluorescence, relative to Rose Bengal in experiment [5] was -0.234% [at 18.6 µM]. Besides, the fluorescence, % of fluorescein control is 0.0122% [at 18.6 µM] in experiment [6] and -0.0146% [at 18.6 µM] in experiment [14]. In addition, the fluorescence, % of triamterene in [7] was -0.166% [at 18.6 µM]. Moreover, the fluorescence, % of fluorescent control in experiment [8] is -0.535% [at 18.6 µM]; in experiment [11], -0.144% [at 18.6 µM]; in experiment [13] it was -0.0097% [at 18.6 µM]; in experiment [15] it was -0.0002% [at 18.6 µM]. Moreover, the fluorescence, % of fluorescein in experiment [9] is 0.0426% [at 18.6 µM]. Further, the activity change in experiment [10] is 0.0169% [at 18.6 µM]. Besides, in [12], the fluorescence, % of Rose Bengal is 0.0791% [at 18.6 µM]. The Potency result in experiment [17] was “inactive”.
As for `O=S(c1cc(Cl)cc(Cl)c1O)c1cc(Cl)cc(Cl)c1O`, the Potency was 8.41 µM (active) in experiment [1] and 3.35 µM (active) in [18]. Besides, the Potency result in [2], in experiment [3], in experiment [5], in experiment [8], in experiment [11] and in experiment [12] was “inactive” throughout. The Potency result in experiment [14] and in experiment [16] was “inactive” in each case. The call in experiment [7], in experiment [9], in [19], in experiment [10], in [13] and in [15] was inactive.
Take `O=C(Cl)c1cc(C(=O)Cl)cc(C(=O)Cl)c1`: the Potency entry in [2], in [18], in [3], in experiment [20], in experiment [5] and in [6] was “inactive” in each case. The Potency result in experiment [8], in [11], in experiment [12] and in experiment [14] was “inactive” throughout. In addition, the result in experiment [7], in [9], in experiment [19], in experiment [10], in [13] and in experiment [15] was inactive.
`CCCOC(C(=O)OC1CCN(C)CC1)(c1ccccc1)c1ccccc1`: the Potency entry in experiment [2], in experiment [18], in experiment [3], in [20], in experiment [5] and in [6] was “inactive” each time. Also, the Potency entry in experiment [8], in [12], in experiment [14] and in experiment [16] was “inactive” in each case. The compound was called inactive in [7], in [9], in experiment [19], in experiment [10], in experiment [13] and in experiment [15].
For `C=C(C)C(=O)OCCO`, the Potency result in [2], in experiment [18], in experiment [3], in experiment [20], in experiment [4] and in experiment [6] was “inactive” throughout. For the same compound, the Potency entry in experiment [8], in [11], in experiment [12], in experiment [14] and in [16] was “inactive” each time. In addition, the outcome in experiment [7], in experiment [9], in experiment [19], in [13] and in experiment [15] was inactive.
Consider `S=C([S-])NCCNC(=S)[S-].[Mn+2]`, for which the Potency result in experiment [2], in experiment [18], in experiment [3], in [20], in experiment [5] and in experiment [6] was “inactive” each time. Besides, the Potency result in experiment [8], in [11], in [12], in experiment [14] and in experiment [16] was “inactive” throughout. In addition, the compound was classed as inactive in experiment [7], in [9], in experiment [19], in experiment [10] and in experiment [15].
As to `CC(C)(C)OCC1CO1` (configuration not stated), the Potency result in experiment [2], in [18], in [3], in experiment [20], in experiment [4] and in experiment [5] was “inactive” throughout. Besides, the Potency result in experiment [6], in [8], in experiment [12] and in [14] was “inactive” throughout. Moreover, the compound was called inactive in experiment [7], in [9], in experiment [19], in [10] and in experiment [15].
